Measured values from PubChem BioAssay.
Calls of active or inactive are those of the source.

Columns and labels:
[1] = test system: PRMT1 (protein arginine N-methyltransferase 1); experiment: small molecules binding arginine methyltransferase PRMT1 – biochemical, small-molecule microarray, 635 nm fluorescence, primary screen (AID 1088); conditions: higher = more signal;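 note: binding of Prmt1 protein to compounds spotted on small-molecule microarray slides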
[2] = growth effects on S. cerevisiae YJM789 – YJM789 clinical isolate, OD600, 24 h, basal, primary screen (AID 1089); conditions: higher = more signal, called active from +8 up or from −8 down;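 note: growth of clinical yeast isolate S. cerevisiae YJM 789 seeded 1000 cells per well; test concentration not given here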
[3] = S. pombe growth modifiers, basal conditions – strain 972, OD600, 24 h, no modulator, primary screen (AID 1090);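 note: basal condition with compound alone and no growth modifier present; test concentration not given here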; conditions: S. pombe 972 growth, higher = more signal, called active from +8 up or from −8 down
[4] = budding yeast growth modifiers under rapamycin – strain BY4716, OD600, 96 h, primary screen (AID 1091); note: test concentration not given here; conditions: S. cerevisiae BY4716 + rapamycin, higher = more signal, called active from +8 up or from −8 down
[5] = target: Torsin-1A-interacting protein 2 (Homo sapiens) (UniProt Q8NFQ8); experiment: small molecules binding lysate-expressed LULL1 – cell lysate, human LULL1 lysate, 635/667 nm fluorescence, primary screen (AID 1092); conditions: small-molecule microarray, hLULL1 lysate binding, 635 nm fluorescence; higher = more signal;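 note: probe is lysate of COS7 cells overexpressing human LULL1; score merges per-feature 667 nm fluorescence with signal-to-noise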
[6] = optical density change of DRC41 E. coli – strain DRC41, OD650, 24 h, E. coli filamentation project, primary screen (AID 1093);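 note: MC1000 strain lacking acrAB efflux and sulA so SOS filamentation is blocked; test concentration not given here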; conditions: E. coli DRC41 growth, higher = more signal, called active from +8 up or from −8 down
[7] = probe aLefty2 binding to arrayed compounds – biochemical, biotinylated probe, 635/667 nm fluorescence, primary screen (AID 1094); conditions: small-molecule microarray, higher = more signal;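 note: score merges spot fluorescence near 667 nm with spot signal-to-noise ratio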
[8] = test system: Noggin (protein binding on small-molecule microarray); experiment: small molecules binding Noggin protein – biochemical, 635/667 nm fluorescence, primary screen (AID 1095); conditions: 635 nm fluorescence, higher = more signal;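 note: score merges 667 nm feature fluorescence with signal to noise over triplicate slides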
[9] = target: Neurogenic locus notch homolog protein 3 (Homo sapiens) (UniProt Q9UM47); experiment: small molecules binding NOTCH3 protein – biochemical, 635/667 nm fluorescence, primary screen (AID 1096); conditions: small-molecule microarray, 635 nm fluorescence, higher = more signal
[10] = probe aEGFR binding to arrayed compounds – biochemical, biotinylated probe, 635/667 nm fluorescence, primary screen (AID 1097); conditions: small-molecule microarray, higher = more signal;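 note: probe is a biotinylated anti-EGFR antibody binding compounds printed on slides; score combines fluorescence near 667 nm and signal to noise of each spot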

Neurogenic locus notch homolog protein 3 (Homo sapiens), sequence (Q9UM47 whole entry, looked up): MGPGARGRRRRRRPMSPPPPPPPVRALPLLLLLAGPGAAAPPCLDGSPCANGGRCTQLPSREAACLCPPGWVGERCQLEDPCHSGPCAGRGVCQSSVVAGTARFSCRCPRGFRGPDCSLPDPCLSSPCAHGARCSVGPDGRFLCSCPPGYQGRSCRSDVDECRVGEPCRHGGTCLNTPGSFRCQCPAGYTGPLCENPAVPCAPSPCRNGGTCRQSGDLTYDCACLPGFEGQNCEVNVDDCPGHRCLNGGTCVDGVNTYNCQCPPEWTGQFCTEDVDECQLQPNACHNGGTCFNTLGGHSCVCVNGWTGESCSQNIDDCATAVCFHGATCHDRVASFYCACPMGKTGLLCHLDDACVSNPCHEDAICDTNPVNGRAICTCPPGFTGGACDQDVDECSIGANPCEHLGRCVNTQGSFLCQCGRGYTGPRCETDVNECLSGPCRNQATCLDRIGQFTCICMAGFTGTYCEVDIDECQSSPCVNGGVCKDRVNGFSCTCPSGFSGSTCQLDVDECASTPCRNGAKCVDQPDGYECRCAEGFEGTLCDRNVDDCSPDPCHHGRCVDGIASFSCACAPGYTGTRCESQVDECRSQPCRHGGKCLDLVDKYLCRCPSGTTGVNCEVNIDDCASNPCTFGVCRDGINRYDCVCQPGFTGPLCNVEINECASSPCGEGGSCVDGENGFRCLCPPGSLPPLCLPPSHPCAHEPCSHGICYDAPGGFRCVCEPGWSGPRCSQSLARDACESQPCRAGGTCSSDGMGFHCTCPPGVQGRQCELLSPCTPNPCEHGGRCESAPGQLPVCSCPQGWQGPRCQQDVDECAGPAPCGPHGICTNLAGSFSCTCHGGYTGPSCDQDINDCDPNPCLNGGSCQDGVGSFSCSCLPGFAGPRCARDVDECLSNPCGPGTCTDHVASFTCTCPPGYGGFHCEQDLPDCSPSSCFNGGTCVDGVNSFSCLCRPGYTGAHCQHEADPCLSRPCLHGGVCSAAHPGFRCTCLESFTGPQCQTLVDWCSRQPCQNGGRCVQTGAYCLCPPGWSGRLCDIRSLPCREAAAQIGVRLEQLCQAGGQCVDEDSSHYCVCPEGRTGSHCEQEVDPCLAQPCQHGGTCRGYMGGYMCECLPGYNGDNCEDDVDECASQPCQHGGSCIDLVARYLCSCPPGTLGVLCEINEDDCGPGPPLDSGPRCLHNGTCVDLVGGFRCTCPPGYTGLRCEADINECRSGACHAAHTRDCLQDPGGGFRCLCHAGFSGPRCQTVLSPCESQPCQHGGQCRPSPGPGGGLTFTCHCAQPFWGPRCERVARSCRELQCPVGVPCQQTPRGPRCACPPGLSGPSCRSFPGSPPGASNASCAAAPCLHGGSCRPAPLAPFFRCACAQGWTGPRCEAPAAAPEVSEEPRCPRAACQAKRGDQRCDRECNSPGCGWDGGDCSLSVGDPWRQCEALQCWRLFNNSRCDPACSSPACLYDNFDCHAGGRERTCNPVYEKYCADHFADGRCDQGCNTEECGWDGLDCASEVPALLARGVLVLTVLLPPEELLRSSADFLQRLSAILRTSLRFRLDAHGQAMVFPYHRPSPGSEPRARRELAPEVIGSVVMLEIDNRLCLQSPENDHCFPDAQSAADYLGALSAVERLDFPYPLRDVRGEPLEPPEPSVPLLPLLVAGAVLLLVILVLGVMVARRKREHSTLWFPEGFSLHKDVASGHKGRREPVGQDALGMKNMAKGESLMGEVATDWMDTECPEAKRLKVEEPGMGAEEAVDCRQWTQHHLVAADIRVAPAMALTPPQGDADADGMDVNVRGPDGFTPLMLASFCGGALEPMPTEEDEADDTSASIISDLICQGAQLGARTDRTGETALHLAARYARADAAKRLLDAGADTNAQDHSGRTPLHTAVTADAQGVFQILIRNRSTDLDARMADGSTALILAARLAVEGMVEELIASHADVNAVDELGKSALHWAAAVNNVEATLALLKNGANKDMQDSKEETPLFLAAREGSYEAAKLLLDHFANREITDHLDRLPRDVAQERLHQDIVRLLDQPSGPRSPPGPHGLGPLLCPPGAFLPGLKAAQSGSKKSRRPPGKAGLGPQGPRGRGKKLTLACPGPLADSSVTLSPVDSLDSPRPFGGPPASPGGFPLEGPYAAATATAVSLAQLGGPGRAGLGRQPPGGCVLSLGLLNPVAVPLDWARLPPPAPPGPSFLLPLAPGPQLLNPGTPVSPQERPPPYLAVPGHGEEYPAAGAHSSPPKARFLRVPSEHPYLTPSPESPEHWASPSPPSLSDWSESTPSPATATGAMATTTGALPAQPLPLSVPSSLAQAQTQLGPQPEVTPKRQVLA
Torsin-1A-interacting protein 2 (Homo sapiens), sequence (Q8NFQ8 whole entry, looked up): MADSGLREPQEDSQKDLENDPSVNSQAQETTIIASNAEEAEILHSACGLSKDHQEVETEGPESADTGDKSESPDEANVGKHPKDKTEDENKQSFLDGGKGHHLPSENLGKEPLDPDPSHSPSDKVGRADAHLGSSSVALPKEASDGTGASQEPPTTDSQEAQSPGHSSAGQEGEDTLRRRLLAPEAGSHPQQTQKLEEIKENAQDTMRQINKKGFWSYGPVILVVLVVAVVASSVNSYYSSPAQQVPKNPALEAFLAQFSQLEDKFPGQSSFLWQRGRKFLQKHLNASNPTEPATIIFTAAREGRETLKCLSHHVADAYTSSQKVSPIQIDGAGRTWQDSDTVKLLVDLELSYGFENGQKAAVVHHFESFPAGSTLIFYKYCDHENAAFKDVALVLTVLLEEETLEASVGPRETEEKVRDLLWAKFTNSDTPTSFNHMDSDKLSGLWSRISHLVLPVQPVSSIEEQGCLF

Compound | composite z-score [1] | z-score [2] | z-score [3] | z-score [4] | composite z-score [5] | z-score [6] | composite z-score [7] | composite z-score [8] | composite z-score [9] | composite z-score [10]
Cc1c(NC(=O)/C(C#N)=C/C=C/c2ccccc2)c(=O)n(-c2ccccc2)n1C | 0.311 | 0.243 (inactive) | -0.678 (inactive) | 0.561 (inactive) | 0.396 | 1.94 (inactive) | -0.31 | 0.244 | 0.478 | -0.0293
O=C1OCCC/C=C\[C@H]2OC34C=CCN(Cn5nnc6ccccc65)C(=O)[C@H]3N(CCCO)C(=O)[C@@H]4C12 (stereo not given in full) | 1.19 | -0.57 (inactive) | 0.0555 (inactive) | -0.264 (inactive) | 3.64 | 0.123 (inactive) | -0.225 | -0.9 | -0.0127 | -0.232
Cc1ccc(N2C(=O)c3ccccc3[C@@H](C(=O)NC(C)C)[C@@H]2c2ccc(CO)cc2)nc1 | 0.528 | -1.14 (inactive) | -0.958 (inactive) | -1.62 (inactive) | 3.07 | -0.113 (inactive) | -0.0336 | -0.0751 | -0.528 | -0.115
COc1ccc([Si](C)(C)[C@H]2[C@H](CC(=O)N3CCC[C@H]3CO)O[C@@]3(C(=O)N(c4ccccc4)c4ccccc43)[C@@H]2C)cc1 | 0.258 | -1.85 (inactive) | -0.841 (inactive) | -1.27 (inactive) | 0.958 | 2.45 (inactive) | -0.0651 | 0.285 | 0.125 | -0.15
C=C(CCCC)/C(=C/C[C@H](OC(C)=O)c1ccc(CO)o1)c1cc(C(=O)OC)ccc1OC | 1.56 | 1.02 (inactive) | -1.01 (inactive) | -0.194 (inactive) | 1.8 | 1.05 (inactive) | -0.0371 | 1.8 | 1.09 | -0.125
CN1C(=O)C2C=CC(C(O)C(C)(C)C)N(Nc3ccccc3)C2C1=O (stereo not given) | -0.316 | 0.392 (inactive) | 1 (inactive) | 0.949 (inactive) | 3.16 | -0.971 (inactive) | -0.266 | -0.611 | -0.784 | -0.19
COC(=O)[C@@]1(Cc2ccccc2)[C@H]2c3cc(C(=O)N(C)C)n(Cc4ccccc4)c3C[C@H]2CN1C(=O)c1ccccc1 | -0.361 | 0.84 (inactive) | 1.74 (inactive) | 1.51 (inactive) | 2.59 | -0.813 (inactive) | 0.434 | 0.018 | 0.85 | 0.291
C=CCC(OC(C)=O)[C@@H]1[C@@H](N(Cc2ccc(-c3ccccc3)cc2)C(=O)c2ccc(C)cc2)c2cc(OCCCO)ccc2N1C(=O)c1ccc2ccccc2n1 (stereo not given in full) | -0.11 | -2.47 (inactive) | -0.772 (inactive) | -1.15 (inactive) | 0.209 | 1.95 (inactive) | 0.407 | -0.267 | -0.197 | -0.0836
C=C(CCCC)C(=O)CC[C@@H](OC(=O)c1ccccc1-c1ccccc1C(=O)O)c1ccc(CO)o1 | 1.56 | -0.516 (inactive) | -0.0561 (inactive) | -0.667 (inactive) | 0.779 | 0.122 (inactive) | 0.0202 | 1.24 | 0.534 | 0.0068
O=C1c2ccccc2[C@@]2(Cc3ccccc3N(Cc3ccccc3)C2=O)[C@H](c2ccc(CO)cc2)N1Cc1ccccc1C(F)(F)F | -0.325 | 0.376 (inactive) | -0.666 (inactive) | -1.11 (inactive) | 2.03 | 0.127 (inactive) | -0.222 | -0.848 | 0.117 | -0.243
COC(=O)C(CC#Cc1ccc2c(c1)[C@]1(C(=O)N2)[C@H](C(=O)N2CCCCCCC2)[C@H]2C(=O)O[C@H](c3ccccc3)[C@H](c3ccccc3)N2[C@@H]1c1ccccc1OCCO)C(=O)OC | 1.54 | 0.293 (inactive) | -0.97 (inactive) | 0.172 (inactive) | 5.3 | -0.823 (inactive) | 1.89 | 2.44 | 1.02 | 1.46
COC(=O)c1nc2oc1CC[C@@H](CO)NC(=O)N(C)Cc1cn(nn1)C[C@H](Cc1ccccc1)NC2=O | 0.594 | 0.654 (inactive) | -3.35 (inactive) | -0.858 (inactive) | 2.59 | 2.05 (inactive) | -0.139 | 1.04 | 0.175 | -0.181
COCCOC(=O)N1C(=O)[C@@]2(c3cc(C#CCCO)ccc31)[C@H](C(=O)NC[C@H](O)c1ccccc1)[C@H]1C(=O)O[C@H](c3ccccc3)[C@H](c3ccccc3)N1[C@@H]2c1ccc(OCCO)cc1 | 1.54 | 1.23 (inactive) | 0.619 (inactive) | 4.47 (inactive) | 3.11 | 2.17 (inactive) | 0.0129 | 0.909 | 1.05 | 0.0634
C=CCN1Cc2ccccc2C[C@]2(N=C(c3ccc(OCCCO)cc3)O[C@@H]2c2ccccc2)C1=O | 1.56 | -6.17 (inactive) | -9.52 (active) | 0.272 (inactive) | 3.27 | 1.49 (inactive) | 0.129 | 0.824 | 1.07 | -0.0455
C=C(C(=O)CC[C@@H](OC(=O)c1cccnc1)c1ccc(CO)o1)C(C)C | 1.54 | 0.813 (inactive) | -0.485 (inactive) | -0.0796 (inactive) | 1.97 | -0.601 (inactive) | -0.0415 | 1.53 | 1.14 | -0.0697
CC1CC/C=C\[C@H]2OC34C=CCN(CCN5CCOCC5)C(=O)[C@H]3N(CCCCCO)C(=O)[C@@H]4C2C(=O)O1 (stereo not given in full) | -0.632 | -0.631 (inactive) | -0.726 (inactive) | -0.206 (inactive) | -1.13 | -0.497 (inactive) | -0.339 | -1.02 | -1.17 | -0.158
CN(C)CCCC[C@@H]1NC(=O)[C@@H]2C[C@H](C(=O)NCCCCCN)[C@H](c3ccc(O)cc3)N2C1=O | 0.255 | 0.212 (inactive) | -0.977 (inactive) | 0.213 (inactive) | 2.6 | 0.0706 (inactive) | -0.0862 | -0.668 | -0.0504 | -0.075
CC(C)C[C@@H]1NC(=O)[C@@H]2C[C@H](C(=O)NCCCCN(C)C)[C@H](c3ccc(O)cc3)N2C1=O | 0.577 | -0.145 (inactive) | 1.36 (inactive) | -0.367 (inactive) | 0.218 | -0.0929 (inactive) | 0.0566 | 0.118 | -0.531 | -0.218
